# Data reported in PubChem BioAssay AID624308 (National Center for Advancing Translational Sciences (NCATS), 2012).
# Inconclusive results are not listed. Unmarked numbers belong to inactive results. The source made the active and inactive calls. The call rests on the fitted dose curve; in most records, active means well fitted inhibition curve with a large enough effect; inconclusive means small, poorly fitted or top-dose-only effect; inactive means flat fitted curve, though single readings scatter.
# Target: Peptidyl-prolyl cis-trans isomerase NIMA-interacting 1 (Homo sapiens) (UniProt Q13526)
# Sequence (Q13526 whole entry, looked up): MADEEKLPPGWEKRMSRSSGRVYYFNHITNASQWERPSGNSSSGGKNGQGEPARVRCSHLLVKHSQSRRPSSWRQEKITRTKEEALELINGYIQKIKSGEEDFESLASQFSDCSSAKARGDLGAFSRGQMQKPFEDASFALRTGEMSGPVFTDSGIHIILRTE
# Test: qHTS Assay to Find Inhibitors of Pin1: Hit Validation
# Conditions: Pin1 FP peptide displacement, HiFluor488 probe; series mostly up to 57.5 µM; activity, negative = inhibition: at the top concentration
# Description: The unique chemical properties of Pro allow for the adoption of two completely distinct amide bond conformations (cis and trans). Peptidyl-prolyl cis/trans isomerases (PPIases) are evolutionary conserved enzymes that catalyze cis/trans isomerization of peptidyl-prolyl peptide bonds. Distinct from all other PPIases such as cyclophilins and FK506-binding proteins (FKBPs), Pin1 binds a subset of phos.Ser/Thr-Pro-containing proteins using its protein-targeting WW domain and isomerizes only specific phos.Ser/Thr-Pro bonds, which cannot be effectively catalyzed by other known PPIases. Pin1-catalyzed conformational regulation can control a spectrum of activities of many key regulators in diverse cellular processes such as cell growth, genotoxic and other stress responses, immune response, germ cell development, neuronal differentiation and survival. Pin1 has emerged as a novel molecular timer that modulates its multiple targets at various steps of a given cellular process to synergistically control the amplitude and duration of a cellular response or process. Importantly, Pin1 is tightly regulated by multiple levels and its deregulation has an important role in a growing number of pathological conditions, including cancer, Alzheimer's disease, aging, asthma and microbial infection, providing a potentially new therapeutic option. The goal of this screen is to find small-molecule inhibitors of Pin1 using a fluorescence polarization competition assay. A HiFluor-488-labeled peptide binds to the active site of Pin1 and can be displaced by compounds. Compounds were screened as a concentration-titration series that ranged from 57 uM to 0.7 nM. This is the hit validation to test the hits identified in the primary screen. NIH Molecular Libraries Probe Production Network [MLPCN] NIH Chemical Genomics Center [NCGC] MLPCN Grant: R03 DA031663 PI Name: Dr. Kun Ping Lu, Beth Israel Deaconess Medical Center
# Pin1 (0.6 uM) was dispensed into black, solid 1536-well plates at 2 uL/well in 10 mM HEPES (pH 7.5), 10 mM NaCl, 0.01% Tween20, 1 mM DTT, and 1% glycerol. Then, 23 nL of compounds or DMSO were delivered to each well using a pin tool. Two uL of Pin1-1b-HiFluor488 peptide (10 mM HEPES (pH 7.5), 10 mM NaCl, 0.01% Tween20, 1 mM DTT, and 1% glycerol, 0.02 uM Pin1-1b-HiFluor488) was then dispensed, and plates were incubated at room temperature for 10 min. The plates were measured on a ViewLux plate reader for fluorescence polarization signal using a 480/20 nM nm excitation filter and 540/25 nM nm S and P emission filters with a 20 second exposure. The %Activity was determined from the corrected fluorescence polarization values. Unlabeled Pin1-1c peptide was used as a control (3.5 mM two-fold serial; 20 uM final concentration) along with a 1x (0.3 uM) and 0x (no-enzyme) Pin1 enzyme control to normalize %Activity of identified inhibitors; 0x enzyme values corresponded to 100%Activity (full inhibition), while 1x Pin1 enzyme values were used to normalize 0%Activity (no inhibition). Concentration-response curves were fitted to the signals arising from the resulting fluorescence polarization. The concentration-effect curves were then classified based on curve quality (r2), response magnitude and degree of measured activity, and compounds were subsequently categorized based on their curve class. […] Keywords: Peptidyl prolyl isomerase, Pin1, fluorescence polarization, MLSMR, MLPCN, NIH Roadmap, qHTS, NCGC
Structure (SMILES),Potency,"activity, negative = inhibition [%]"
O=C1c2ccccc2C(=O)c2c(O)c(O)cc(O)c21,26.9 µM (active),
O=S(=O)(O)c1ccc(O)c2cc(Nc3ccccc3)ccc12,1.69 µM (active),
COc1ccc(S(=O)(=O)Nc2cc(Sc3ncn[nH]3)c(O)c3ccccc23)cc1,,-0.212
CC(=O)Nc1ccc(Nc2c3c4c(cccc4n(C)c2=O)C(=O)c2ccccc2-3)cc1,3.38 µM (active),
COc1ccccc1Nc1ccc2c(O)cc(S(=O)(=O)O)cc2c1,1.2 µM (active),
CCCCCC(=O)Nc1cc(S(=O)(=O)O)cc2cc(S(=O)(=O)O)cc(O)c12,1.69 µM (active),
Cc1ccc2nc(-c3ccc(N=Nc4cc(S(=O)(=O)O)c5ccccc5c4O)cc3)sc2c1S(=O)(=O)O,3.01 µM (active),
COc1cccc2c1C(=O)c1c(O)c3c(c(O)c1C2=O)C[C@](O)(C(C)=O)C[C@H]3O[C@@H]1C[C@@H](N)[C@@H](O)[C@@H](C)O1,,-19.5
O=S(=O)(O)c1cc(O)c2cc(Nc3ccccc3)ccc2c1,10.7 µM (active),
O=S(=O)(Nc1cc(Sc2ncn[nH]2)c(O)c2ccccc12)c1ccccc1,,-0.289
